# Measurements as given in PubChem BioAssay AID651699 (Sanford-Burnham Center for Chemical Genomics, 2012).
# Among all 360,000 compounds or so, about 2,100 (0.58%) were called active. The full list was thinned out, with actives kept by preference. Unmarked numbers belong to inactive results. Cut-off read from the data, not from the text of the source: active = inhibition above about 36%; inactive = the rest.
# Biological target: NEDD8-conjugating enzyme Ubc12 (Homo sapiens) + NEDD8-activating enzyme E1 regulatory subunit (Homo sapiens) (UniProt P61081+Q13564)
# Experiment: inhibitors of cullin neddylation, primary screen, biochemical, TR-FRET, uHTS, NAE and Ubc12 (AID 651699)
# Details: at 25 µM, active compounds read high
# NEDD8-conjugating enzyme Ubc12 (Homo sapiens) + NEDD8-activating enzyme E1 regulatory subunit (Homo sapiens), sequence (P61081 whole entry, looked up): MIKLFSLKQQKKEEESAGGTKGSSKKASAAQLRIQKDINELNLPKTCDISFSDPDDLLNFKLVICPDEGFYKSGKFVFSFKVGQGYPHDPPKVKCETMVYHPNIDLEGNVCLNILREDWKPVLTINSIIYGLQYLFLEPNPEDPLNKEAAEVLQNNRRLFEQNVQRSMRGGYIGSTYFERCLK
# NEDD8-conjugating enzyme Ubc12 (Homo sapiens) + NEDD8-activating enzyme E1 regulatory subunit (Homo sapiens), sequence (Q13564 whole entry, looked up): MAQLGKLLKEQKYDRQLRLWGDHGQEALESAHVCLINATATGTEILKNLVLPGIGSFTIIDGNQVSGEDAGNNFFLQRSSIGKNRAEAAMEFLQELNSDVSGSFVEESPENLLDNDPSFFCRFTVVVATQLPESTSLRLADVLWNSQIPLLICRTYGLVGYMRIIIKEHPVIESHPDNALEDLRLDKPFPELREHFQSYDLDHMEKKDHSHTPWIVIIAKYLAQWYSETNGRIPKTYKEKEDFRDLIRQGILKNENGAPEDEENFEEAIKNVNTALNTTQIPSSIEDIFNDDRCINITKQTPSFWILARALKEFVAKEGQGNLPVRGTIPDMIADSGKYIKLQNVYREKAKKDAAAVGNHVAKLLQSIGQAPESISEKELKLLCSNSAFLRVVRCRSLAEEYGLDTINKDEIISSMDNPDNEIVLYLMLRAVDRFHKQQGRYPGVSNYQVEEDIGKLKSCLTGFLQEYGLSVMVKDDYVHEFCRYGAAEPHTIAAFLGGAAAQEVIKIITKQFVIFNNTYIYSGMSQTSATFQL
row,Structure (SMILES),inhibition
1,CC(OC(=O)/C=C/c1ccccc1)C(=O)Nc1ccc(C(N)=O)cc1 (centres undefined),9.24%
2,O=C1OC(Cc2ccccc2)C(c2ccccc2)C1=O (centres undefined),-10.9%
3,COc1cccc(NC(=O)CN(C)C(=O)c2cc(Cl)nc3ccccc23)c1,-0.49%
4,CC(C)Cc1nc(N2CCOCC2)c(C#N)c2c1CCC2,44.8% (active)
5,COc1ccc2[nH]c(=O)c(CN(CC3CCCO3)C(=O)Nc3ccccc3)cc2c1 (centres undefined),21.1%
6,CC(=O)NNC(=O)c1csc(Cc2c(Cl)sc3ccc(Cl)cc23)n1,45.8% (active)
7,CCOc1ccc2nc(Cl)c(C3CC(c4ccccc4)=NN3C(=O)c3cccs3)cc2c1 (centres undefined),-162%
8,COc1ccc(-c2c(C#Cc3ccsc3)c3cc(-c4ccc(CN5CCOCC5)cc4)ccc3n2C)cc1,22.8%
9,CC1(C)S[C@@H]2[C@H](NC(=O)COc3ccccc3)C(=O)N2C1C(=O)OCc1ccccc1 (some centres undefined),3.84%
10,CS(=O)(=O)Nc1ccc(C2=NN(S(C)(=O)=O)C(c3cccs3)C2)cc1 (centres undefined),51.1% (active)
11,COc1cc(C2NC(=O)NC(c3ccccc3)=C2C(C)=O)c(Br)cc1OCC(N)=O (centres undefined),9.92%
12,Cc1ccc(NN=Nc2nc3c([nH]2)c(=O)n(C)c(=O)n3C)cc1,1.85%
13,Cc1cccc2cc3c(N)c(C(=O)N4CCCc5ccccc54)sc3nc12,-5.05%
14,CCOC(=O)C1CCCN(C(=O)C2CCN(S(=O)(=O)c3ccc(Cl)c(C(F)(F)F)c3)CC2)C1 (centres undefined),-19.5%
15,COc1ccc(N2CCN(C(c3cc4ccc(C)cc4[nH]c3=O)c3nnnn3C3CCCC3)CC2)cc1 (centres undefined),8.39%
16,COc1ccc(N2CC(C(=O)N[C@@H](C)C(=O)N3CCCCC3)CC2=O)cc1 (some centres undefined),-5.41%
17,COc1ccc2c(c1OC)C(=O)N(c1ccc(O)cc1)C2,14.7%
18,Cc1ccccc1NC(=O)COc1cccc2c1CCNC2=O,-9.32%
19,O=c1cc(CO)oc(C(Nc2cccc(C(F)(F)F)c2)c2ccccn2)c1O (centres undefined),0.9%
20,Cc1cccn2c(=O)c3cc(C(=O)NCCN4CCOCC4)c(=N)n(Cc4cccnc4)c3nc12,68.3% (active)

row,Structure (SMILES),inhibition
1,O=C(O)c1ccc2c(=O)n3c(nc2c1)/C(=C/c1ccc(OC(F)F)cc1OC(F)F)CC3,41% (active)
2,CC1CCN(C(=O)CN(c2ccc(Oc3ccccc3)cc2)S(C)(=O)=O)CC1,0.77%
3,C/C(=N\Nc1nc(N2CCOCC2)nc(N2CCOCC2)n1)c1ccc([N+](=O)[O-])cc1,-9.47%
4,COCCNC(=O)c1ccc2nc(Cc3ccc(OC)c(OC)c3)oc2c1,-5.61%
5,C=CCn1c(COc2ccc(F)cc2)nnc1SCC(=O)Nc1cccc(S(N)(=O)=O)c1,5.06%
6,CC1(C)CC(=O)C2=C(C1)Nc1cc(C(=O)c3ccccc3)ccc1NC2c1ccccn1 (centres undefined),24.5%
7,CCOc1cc(C2C(C(=O)OC)=CN(C3CCCC3)C=C2C(=O)OC)cc(Br)c1O,-306%
8,CCOC(=O)C1=C(N)N2C(=O)C(C)SC2=C(C(=O)OCC)C1c1cc(OC)c(OC)c(OC)c1 (centres undefined),-1.53%
9,COc1cccc(Nc2nnc(SCC(=O)N3CC(C)OC(C)C3)s2)c1 (centres undefined),-4.5%
10,CCOC(=O)c1cc(C)sc1NC(=O)C1CCC1,-7.86%
11,COc1cccc(/C=C/C(=O)OCC(=O)N2CCCc3ccccc32)c1,40.6% (active)
12,Cc1ccc(-n2nc3c(c2NC(=O)c2ccc4c(c2)OCO4)CSC3)c(C)c1,18.4%
13,COC(=O)C1(C(=O)OC)C[C@H](c2ccccc2)N(Cc2ccccc2OC)[C@@H]1c1ccccc1,-0.75%
14,CC1=CC2=NC(=O)/C(=C/c3coc4ccccc4c3=O)C(=N)N2O1,-38.8%
15,Cc1ccc(NC(=O)COc2ccc(/C=N\NC(=O)c3cccnc3)cc2)cc1C,56% (active)
16,CCCn1c(C2CCCN2c2nc(-c3ccc(OC)cc3)cs2)nc2ccccc21 (centres undefined),-26.8%
17,COc1cccc(/C=N/Nc2cc(C)nc(-c3ccccc3O)n2)c1O,40.2% (active)
18,COc1ccc(NC(=O)C2=NNC(=O)CC2)cc1S(=O)(=O)N1CCCCC1,-1.74%
19,Cc1ccnc(NC(=O)C(C)N2C(=O)c3ccccc3C2=O)c1 (centres undefined),9.23%
20,CCN1CCCC1Cn1cnc2c([nH]c3cc(OC)ccc32)c1=O (centres undefined),1.83%

row,Structure (SMILES),inhibition
1,COc1ccc(/C=C(/NC(=O)c2ccccc2)C(=O)Nc2cccc(C(=O)O)c2)cc1,-5.87%
2,COc1ccc([N+](=O)[O-])cc1C1NN=C(c2cccc3ccccc23)S1 (centres undefined),-3.56%
3,Cc1nc2sc(C(=O)c3ccccc3)c(N)c2c2c1CCCC2,47.1% (active)
4,CC(C)(C)OC(=O)NNc1c2ccccc2nc2ccccc12,48% (active)
5,COc1ccccc1N1CCN(C(=O)c2ccc(NC3=NC4CS(=O)(=O)CC4S3)cc2)CC1 (centres undefined),0.72%
6,COc1ccc(-c2cc(C(=O)N(C)CC(=O)Nc3ccccc3Cl)c3ccccc3n2)cc1OC,46.6% (active)
7,Cc1cc(/C=C2/C(=N)N3C(=NC2=O)SN=C3S(C)(=O)=O)c(C)n1-c1ccccc1,44.8% (active)
8,CCOC(=O)c1cn(CC)c2cc(F)c(F)cc2c1=O,6.4%
9,Cc1ccc(S(=O)(=O)NCCc2nnc3ccc(SCc4cccnc4)nn23)cc1,-3.01%
10,CC(C)c1ccc(/C=C/C(=O)NCCCN2CCOCC2)cc1,6.59%
11,Cc1cccc(N2CCN(C(=O)CN(C)S(=O)(=O)c3ccc4c(c3)CCC(=O)N4)CC2)c1C,4.09%
12,CN(CC(=O)Nc1ccc(F)c(F)c1F)C(=O)C1CC(=O)N(C2CCCC2)C1 (centres undefined),1.3%
13,O=C(/C=C/c1cn(-c2ccccc2)nc1-c1ccc2c(c1)OCCO2)NCCCN1CCOCC1,46.4% (active)
14,O=C(NNC(=O)C1CCC1)c1ccccc1,-19.3%
15,COc1ccc2c(c1)C(C)=CC(C)(C)N2C(=O)Nc1ccccc1,41.3% (active)
16,Cn1c(=O)c(Sc2ccc(Cl)cc2)c(O)c2ccccc21,-5.74%
17,O=C(CCN1C(=O)c2ccccc2C1=O)C1=NN[C@@H]2C(=O)N(c3ccc(F)cc3)C(=O)[C@H]12,-15%
18,CCOC(=O)C1(Cc2ccccc2C)CCCN(C(=O)CCc2c(C)noc2C)C1 (centres undefined),3.81%
19,Cc1cc(C)cc(NC(=S)NCCCN2CCOCC2)c1,0.98%
